In this experiment the target is Genome polyprotein (dengue virus type 2) (UniProt P29990).
[1] abbreviates: Thailand/16681/1984, Concentration 25.0 uM, Number of replicates 1.0.

Screen size: about 2,000 compounds; about 110 (5.5%) showed an effect of 50% or more. For the sample, strong results were picked, then their nearest neighbours and some compounds at random.

For orientation: inhibition means the drop in the measured response relative to a control, in per cent. `CNC(=O)c1cc(Cl)ccc1NS(=O)(=O)c1ccc(C(=O)N(C)C)cc1`: the inhibition was -0.006% (Thailand/16681/1984, Concentration 49.5 uM, Number of replicates 2.0, Standard deviation 0.43931539952348436 %); 1.16% (Thailand/16681/1984, Concentration 99.01 uM, Number of replicates 2.0, Standard deviation 1.0448066347124485 %); 5.4% (Thailand/16681/1984, Concentration 198.0 uM, Number of replicates 2.0, Standard deviation 2.436767925477247 %).

Consider `O=Cc1ccc(N2CCC(C(=O)N3CCN(c4ccc(F)cc4F)CC3)CC2)cc1`, for which, under setting [1], the inhibition came to 11.4%.

`O=C(c1cc(Cl)ccc1NS(=O)(=O)c1ccc(Oc2ccccc2Cl)cc1)N1CCC[C@@H]1CO`: the inhibition reads like this: (Thailand/16681/1984, Concentration 49.5 uM, Number of replicates 2.0, Standard deviation 0.383564644131335 %) 17.2%; (Thailand/16681/1984, Concentration 99.01 uM, Number of replicates 2.0, Standard deviation 0.18466388793957156 %) 85.5%; (Thailand/16681/1984, Concentration 198.0 uM, Number of replicates 2.0, Standard deviation 0.022248141217142654 %) 93.6%.

On to `CNC(=O)C[C@H]1CCCN1S(=O)(=O)c1ccc(Oc2ccccc2Cl)cc1`, for which the inhibition reads like this: (Thailand/16681/1984, Concentration 49.5 uM, Number of replicates 2.0, Standard deviation 0.32757728686835763 %) -0.145%; (Thailand/16681/1984, Concentration 99.01 uM, Number of replicates 2.0, Standard deviation 1.5700018436077314 %) 1.46%; (Thailand/16681/1984, Concentration 198.0 uM, Number of replicates 2.0, Standard deviation 0.26515981673573996 %) 3.55%.

As for `CNC(=O)C[C@H]1CCCCN1S(=O)(=O)c1ccc(Oc2ccccc2Cl)cc1`, the inhibition (Thailand/16681/1984, Concentration 49.5 uM, Number of replicates 2.0, Standard deviation 0.6403061336392061 %) was -1.92%; the inhibition (Thailand/16681/1984, Concentration 99.01 uM, Number of replicates 2.0, Standard deviation 0.5926288072768489 %) is -0.478%; the inhibition (Thailand/16681/1984, Concentration 198.0 uM, Number of replicates 2.0, Standard deviation 0.4290957159902598 %) worked out at 1.47%.

Regarding `O=C(c1cc(Cl)ccc1NS(=O)(=O)c1ccc(Oc2ccccc2Cl)cc1)N1CC[C@H](CO)C1`, the inhibition turned out to be 2.87% (Thailand/16681/1984, Concentration 49.5 uM, Number of replicates 2.0, Standard deviation 1.1631525408138252 %); 43.6% (Thailand/16681/1984, Concentration 99.01 uM, Number of replicates 2.0, Standard deviation 1.2459174873464263 %); 97.8% (Thailand/16681/1984, Concentration 198.0 uM, Number of replicates 2.0, Standard deviation 0.07742612093802895 %).

For the molecule `CC[C@H]1CCN(C(=O)c2cc(Cl)ccc2NS(=O)(=O)c2ccc(Oc3ccccc3Cl)cc2)C1`, the inhibition reads like this: (Thailand/16681/1984, Concentration 49.5 uM, Number of replicates 2.0, Standard deviation 0.47789805764320614 %) 46.7%; (Thailand/16681/1984, Concentration 99.01 uM, Number of replicates 2.0, Standard deviation 0.11836183761011393 %) 61.8%; (Thailand/16681/1984, Concentration 198.0 uM, Number of replicates 2.0, Standard deviation 0.034704726588234404 %) 73.4%.

For the molecule `CNC(=O)[C@H]1CCCN(S(=O)(=O)c2ccc(Oc3ccccc3Cl)cc2)C1`, the inhibition was -1.55% (Thailand/16681/1984, Concentration 49.5 uM, Number of replicates 2.0, Standard deviation 1.3425926640552597 %); 0.94% (Thailand/16681/1984, Concentration 99.01 uM, Number of replicates 2.0, Standard deviation 1.1232771440198652 %); 2.72% (Thailand/16681/1984, Concentration 198.0 uM, Number of replicates 2.0, Standard deviation 1.8999403128335026 %).

As for `CNC(=O)[C@H]1CCN(S(=O)(=O)c2ccc(Oc3ccccc3Cl)cc2)C1`, the inhibition is -2.7% (Thailand/16681/1984, Concentration 49.5 uM, Number of replicates 2.0, Standard deviation 0.2326651022960228 %); -1.81% (Thailand/16681/1984, Concentration 99.01 uM, Number of replicates 2.0, Standard deviation 1.0727392899756494 %); 0.204% (Thailand/16681/1984, Concentration 198.0 uM, Number of replicates 2.0, Standard deviation 0.8124211767562954 %).

In the case of `O=Cc1ccc(N2CCC(C(=O)Nc3c(F)cc(F)cc3[N+](=O)[O-])CC2)cc1`, the inhibition under setting [1] stood at 15.2%.

For the molecule `Cc1cc(C(N)=O)c2cccc(Cl)c2n1`, the inhibition (Thailand/16681/1984, Concentration 49.95 uM, Number of replicates 2.0, Standard deviation 7.126306314460823 %) was -2.36% and the inhibition (Thailand/16681/1984, Concentration 99.9 uM, Number of replicates 2.0, Standard deviation 6.288884680839078 %) was found to be 0.295%.

Take `O=Cc1ccc(N2CCC(C(=O)N3CCN(C(=O)OCc4ccccc4)CC3)CC2)cc1`: under setting [1], the inhibition stood at 11.5%.

As to `CC(C)COc1ccc(CNC(=O)C2CCN(c3ccc(C=O)cc3)CC2)cc1`, the inhibition under setting [1] was 2.46%.

Take `COC(=O)c1c[nH]c(-c2ccccc2C(=O)Nc2cnn(C)c2)c1`: the inhibition is -3.99% (Thailand/16681/1984, Concentration 49.5 uM, Number of replicates 2.0, Standard deviation 4.6959836114984075 %); -4.57% (Thailand/16681/1984, Concentration 99.01 uM, Number of replicates 2.0, Standard deviation 3.634509710514387 %); -3.67% (Thailand/16681/1984, Concentration 198.0 uM, Number of replicates 2.0, Standard deviation 4.5675250537856 %).

In the case of `CCCN(C[C@H](O)COc1ccccc1C(=O)CCc1ccccc1)C(=O)C1CCN(c2ccc(C=O)cc2)CC1`, the inhibition under setting [1] is 15.7%.

Turning to `Cc1cc(CO)c2cccc(Cc3cccc(C(=O)N4CC[C@@H](CO)C4)c3)c2n1`, the inhibition (Thailand/16681/1984, Concentration 49.95 uM, Number of replicates 2.0, Standard deviation 1.5846275376108605 %) came to 1.42% and the inhibition (Thailand/16681/1984, Concentration 99.9 uM, Number of replicates 2.0, Standard deviation 0.9371220268229934 %) was 23.4%.

Take `Cc1cc(CO)c2cccc(Cc3ccccc3C(=O)N3CCC(C(=O)O)CC3)c2n1`: the inhibition reads like this: (Thailand/16681/1984, Concentration 49.95 uM, Number of replicates 2.0, Standard deviation 0.622352552136526 %) 0.457%; (Thailand/16681/1984, Concentration 99.9 uM, Number of replicates 2.0, Standard deviation 0.7955477281018075 %) 4.68%.

As to `Cc1cc(CO)c2cccc(Cc3ccccc3C(=O)N3CC[C@@H](CO)C3)c2n1`, the inhibition (Thailand/16681/1984, Concentration 49.95 uM, Number of replicates 2.0, Standard deviation 0.1537915321395842 %) was -0.863% and the inhibition (Thailand/16681/1984, Concentration 99.9 uM, Number of replicates 2.0, Standard deviation 0.5490500301245094 %) is 3.93%.

As for `Cc1cc(CO)c2cccc(Cc3ccccc3C(=O)N3CCC(CN)CC3)c2n1`, the inhibition runs as follows: (Thailand/16681/1984, Concentration 49.95 uM, Number of replicates 2.0, Standard deviation 7.669453256982897 %) 67%; (Thailand/16681/1984, Concentration 99.9 uM, Number of replicates 2.0, Standard deviation 4.997502207892192 %) 86.3%.

In the case of `Cc1cc(CO)c2cccc(Cc3cccc(C(=O)N4CCC(C(=O)O)CC4)c3)c2n1`, the inhibition by setting is: (Thailand/16681/1984, Concentration 49.95 uM, Number of replicates 2.0, Standard deviation 0.11067239798039237 %) -0.531%; (Thailand/16681/1984, Concentration 99.9 uM, Number of replicates 2.0, Standard deviation 0.04599367566818035 %) 2.3%.

`Cc1cc(CO)c2cccc(Cc3cccc(C(=O)N4CCC(CN)CC4)c3)c2n1`: the inhibition reads like this: (Thailand/16681/1984, Concentration 49.95 uM, Number of replicates 2.0, Standard deviation 0.03521723226612688 %) 98.6%; (Thailand/16681/1984, Concentration 99.9 uM, Number of replicates 2.0, Standard deviation 0.007908771829372243 %) 98.5%.

Regarding `O=Cc1ccc(N2CCC(C(=O)NC3CN(C(c4ccccc4)c4ccccc4)C3)CC2)cc1`, the inhibition under setting [1] worked out at 2.62%.

Consider `CC(C)N(C[C@H](O)COc1ccc(CC(N)=O)cc1)C(=O)C1CCN(c2ccc(C=O)cc2)CC1`, for which, under setting [1], the inhibition was 13.4%.

Turning to `Cc1ccc(S(N)(=O)=O)c(NCc2ccc(N3CCN(C)CC3)cc2)c1`, the inhibition (Thailand/16681/1984, Concentration 49.5 uM, Number of replicates 2.0, Standard deviation 0.9591550294519122 %) is -0.337%; the inhibition (Thailand/16681/1984, Concentration 99.01 uM, Number of replicates 2.0, Standard deviation 0.6629248720953049 %) came to 1.24%; the inhibition (Thailand/16681/1984, Concentration 198.0 uM, Number of replicates 2.0, Standard deviation 0.09920698004573132 %) turned out to be 1.03%.

In the case of `CCc1ccc(CN(CC(C)C)C(=O)C2CCN(c3ccc(C=O)cc3)CC2)cc1`, under setting [1], the inhibition was found to be 13.3%.

As to `O=Cc1ccc(N2CCC(C(=O)Nc3ccccc3Sc3ccccc3)CC2)cc1`, the inhibition under setting [1] is 12.1%.

For the molecule `CNC(=O)c1cc(Cl)ccc1NS(=O)(=O)c1cccc(Oc2ccccc2)c1`, the inhibition is, setting by setting: (Thailand/16681/1984, Concentration 49.5 uM, Number of replicates 2.0, Standard deviation 1.273206391645472 %) 8.45%; (Thailand/16681/1984, Concentration 99.01 uM, Number of replicates 2.0, Standard deviation 0.33776821571418564 %) 23.8%; (Thailand/16681/1984, Concentration 198.0 uM, Number of replicates 2.0, Standard deviation 0.06600533651594093 %) 89.9%.

Take `CCc1cccc(S(=O)(=O)Nc2ccc(Cl)cc2C(=O)NC)c1`: the inhibition (Thailand/16681/1984, Concentration 49.5 uM, Number of replicates 2.0, Standard deviation 0.31892086155653854 %) came out at 0.409%; the inhibition (Thailand/16681/1984, Concentration 99.01 uM, Number of replicates 2.0, Standard deviation 0.4824817381530084 %) was found to be 0.666%; the inhibition (Thailand/16681/1984, Concentration 198.0 uM, Number of replicates 2.0, Standard deviation 0.7239504320191382 %) was 1.73%.

In the case of `O=C(c1cc(Cl)ccc1NS(=O)(=O)c1ccc(Oc2ccccc2Cl)cc1)N1CCCC1`, the inhibition (Thailand/16681/1984, Concentration 49.5 uM, Number of replicates 2.0, Standard deviation 0.3065647121254482 %) was 37.4%; the inhibition (Thailand/16681/1984, Concentration 99.01 uM, Number of replicates 2.0, Standard deviation 0.3046576515240273 %) worked out at 55.4%; the inhibition (Thailand/16681/1984, Concentration 198.0 uM, Number of replicates 2.0, Standard deviation 0.40716687929743567 %) was found to be 69%.

For `O=S(=O)(Nc1ccccc1)c1ccc(Oc2ccccc2Cl)cc1`, the inhibition reads like this: (Thailand/16681/1984, Concentration 49.5 uM, Number of replicates 2.0, Standard deviation 1.8105423163556815 %) 1.05%; (Thailand/16681/1984, Concentration 99.01 uM, Number of replicates 2.0, Standard deviation 1.556829309720985 %) 2.93%; (Thailand/16681/1984, Concentration 198.0 uM, Number of replicates 2.0, Standard deviation 1.335088080503107 %) 5.83%.

Source of the values: ChEMBL document CHEMBL5606460, “ASAP - DENV-2 NS2B-NS3 protease fluorescence single point” (2024).
